According to PubChem BioAssay (NCI):
Compounds without any hit were thinned out: in the full panel of roughly 83,000, 20% have a hit.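 Assay: single dose, 48 h. Readout: percent growth (0 = no net growth; negative = cell death). Active: <10.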 Unmarked numbers belong to inactive results. The source made the active and inactive calls.

Columns and labels:
Experiment in all cases: NCI-60 one-dose screen, 48 h (100 = growth as untreated, 0 = no growth, -100 = all killed)
Details in all cases: 10 µM unless noted
RPMI-8226 leukemia = test system: RPMI-8226 leukemia
OVCAR-8 ovarian = test system: OVCAR-8 ovarian
OVCAR-5 ovarian = test system: OVCAR-5 ovarian
OVCAR-4 ovarian = test system: OVCAR-4 ovarian
SK-OV-3 ovarian = test system: SK-OV-3 ovarian
IGROV1 ovarian = test system: IGROV1 ovarian
OVCAR-3 ovarian = test system: OVCAR-3 ovarian
HS 578T breast = test system: HS 578T breast
NCI/ADR-RES ovarian = test system: NCI/ADR-RES ovarian
T-47D breast = test system: T-47D breast
BT-549 breast = test system: BT-549 breast
SW-620 colon = test system: SW-620 colon
MCF7 breast = test system: MCF7 breast
HCT-116 colon = test system: HCT-116 colon
HCC-2998 colon = test system: HCC-2998 colon
KM12 colon = test system: KM12 colon
MDA-MB-435 melanoma = test system: MDA-MB-435 melanoma

| SMILES | growth (RPMI-8226 leukemia) | growth (OVCAR-8 ovarian) | growth (OVCAR-5 ovarian) | growth (OVCAR-4 ovarian) | growth (SK-OV-3 ovarian) | growth (IGROV1 ovarian) | growth (OVCAR-3 ovarian) | growth (HS 578T breast) | growth (NCI/ADR-RES ovarian) | growth (T-47D breast) | growth (BT-549 breast) | growth (SW-620 colon) | growth (MCF7 breast) | growth (HCT-116 colon) | growth (HCC-2998 colon) | growth (KM12 colon) [%] | growth (MDA-MB-435 melanoma) [%] |
| --- | --- | --- | --- | --- | --- | --- | --- | --- | --- | --- | --- | --- | --- | --- | --- | --- | --- |
| COc1ccc(/C=C/C(=O)c2ccc(NC(=O)CSc3nnc(-c4ccc(OC)c(OC)c4)n3-c3ccccc3)cc2)cc1 | -25% (active) | 11.4% | 112% | 91.3% | 85.1% | -36.7% (active) | 59.8% | 86.6% | 57.4% | 36.2% | 55.2% | 10.2% | -8.34% (active) | -85.8% (active) | 94.9% | 61.3 |  |
| C=C1C(=O)O[C@H]2[C@H]1CC/C(COC(=O)c1cn(C)c3ccccc13)=C\CC[C@@]1(C)O[C@@H]21 | -29.5% (active) | -20.5% (active) | -25.5% (active) | -33.6% (active) | 63% | -47.6% (active) | -72.1% (active) | 12.7% | 3.25% (active) | -56.3% (active) | -24.4% (active) | -65.7% (active) | -46.1% (active) | -77.6% (active) | 34.9% | 31.2 |  |
| CCC1S/C(=N\N=C(/C)c2ccc[nH]2)N(c2ccccc2)C1=O (centres undefined) | 57.5% | 90.2% | 99.3% | 104% | 123% | -48.7% (active) | 89.7% | 124% | 85.2% | 122% | 126% | 92.8% | 117% | 91.6% | 104% | 112 |  |
| Cc1ccc(CS/C(=C\c2ccc([N+](=O)[O-])cc2)C(=O)c2ccc(F)cc2)cc1 | -18.3% (active) | 57.1% | 97.7% | 60.6% | 79.2% | 58.5% | 60.1% | 8.91% (active) | 49.6% | 49.6% | 75.8% | -11.5% (active) | -4.97% (active) | -53.1% (active) | 83.7% | 13.2 |  |
| O=c1c2ccccc2n(CC(O)CN2CCCC2)c2c(Br)cccc12 (centres undefined) | 44.9% | 94.1% | 76.3% | 108% | 101% | 93.3% | 106% | 98.9% | -14.8% (active) | 93.4% | 92.2% | 94.9% | 92.9% | 90.4% |  | 94 | 86.8 |
| CCCn1c2cc(OCc3cn(-c4ccc(Br)cc4)nn3)ccc2c2ccnc(C)c21 | 33% | 50.8% | 68.3% | -44% (active) | 85.7% | 49.1% | 60.5% | 66.9% | 63.1% | 66.6% | 90.2% | 47.4% | 62.4% | 54.7% | 83.4% | 67.6 |  |
| Cc1cc(NC(=O)CNc2nc(Oc3ccc(F)cc3)nc(-c3ccc(F)cc3)n2)ccc1Cl | 96.6% | 102% | 103% | 105% | 93.7% | 106% | 116% | 85.8% | 101% | 91.3% | 100% | 101% | 94.8% | 82.1% | 102% | 103 | 105 |
| N#CC1(C#N)C2=C(CCCC2)NC(c2c(F)cccc2Cl)C1(C#N)C#N (centres undefined) | 43.4% | 86.9% | 87.7% | 66.9% | 79.7% | 83.3% | 20.3% | 43.4% | 76.6% | 79.7% | 60.4% | 48.8% | 21.1% | 52.7% | 97.6% | 73.3 |  |
| COc1cc2nc3c(=O)n(-c4ccc(C#N)cc4)cnn3c(=O)c2cc1OC | 115% | 108% | 93.4% | 97% | 101% | 103% | 92.9% | 90.8% | 100% | 100% | 102% | 95.3% | 103% | 101% | 97% | 91.7 |  |
| COc1ccc2oc(=O)cc(-c3nc4ccc(N)cc4[nH]3)c2c1 | 83.4% | 89.9% | 92.6% | 95.8% | 77.5% | 76.7% | 86.2% | 81.5% | 88% | 51.8% | 77.1% | 103% | 77.2% | 88.6% | 97.9% | 87.7 | 106 |
| Cc1cc(C)c2nc(Nc3nc(C)c(C)c(=O)[nH]3)nc(C)c2c1 | -17.1% (active) | 15.5% | 48.8% | 20.8% | 7.87% (active) | 9.55% (active) | 5.78% (active) | 21.2% | 40.8% | 18.9% | 9.69% (active) | 9.96% (active) | 3.09% (active) | 3.76% (active) | 21.9% | 11.3 |  |
| COc1ccc2nc(-c3ccc(OC)c(OC)c3)cc(-c3nnc(SCC(=O)Nc4ccc(/C(C)=N\O)cc4)n3-c3ccccc3)c2c1 | 47.7% | 72.4% | 102% | 95.5% | 101% | 28.1% | 87.8% | 72.2% | 77.2% | 45.8% | 56.4% | 89.6% |  |  | 101% | 75.9 | 84.9 |
| Cc1cccc(C)c1Nc1nnc(-c2ccc(F)cc2)o1 | 109% | 109% | 93.9% | 103% | 102% | 97.9% | 93.6% | 108% | 97.8% | 110% | 107% | 98.1% | 96.6% | 101% | 99.4% | 89.2 |  |
| O=C(CCc1nnc2sc(OCc3ccccc3)nn12)c1nc2ccc([N+](=O)[O-])cc2[nH]1 | 106% | 94.7% | 103% | 102% | 77.3% | 93.8% | 96.4% | 88.2% | 99% | 97.7% | 102% | 107% |  |  | 101% | 95.7 | 106 |
| CCOC(=O)C1=C(C)n2nc(CC#N)c(C#N)c2NC1c1ccc(CC)cc1 (centres undefined) | 102% | 104% | 99.8% | 93.2% | 98.2% | 69.9% | 99.2% | 115% | 96.9% | 94.9% | 85.4% | 97.6% | 88.7% | 95.4% | 97.6% | 97 |  |
| O=C(NC[C@H](O)CN1CCc2ccccc2C1)c1cc(NC2COC2)ncn1 | 107% | 97.3% | 96.4% | 91.5% | 107% | 76.9% | 104% | 122% | 98.4% | 83.4% | 97.8% | 93.8% | 80.2% | 86.7% | 98.8% | 98.1 |  |
| C[C@@H]1C(=O)[C@@H]2C[C@@H](O)[C@@H](O)C[C@]2(C)[C@H]2CC[C@@]3(C)C(=C12)CC[C@@H]3[C@@](C)(O)[C@H](O)CCC(C)(C)O | 105% | 94.7% | 112% | 114% | 103% | 113% | 102% | 99.3% | 110% | 95.5% | 102% | 106% | 104% | 103% | 97.3% | 114 | 108 |
| C=C(C)[C@@H]1CC[C@]2(C(=O)n3ccnc3)CC[C@]3(C)[C@H](CC[C@@H]4[C@@]5(C)CCCNC(C)(C)[C@@H]5CC[C@]43C)[C@@H]12 | -51.3% (active) | 62.8% | 74.9% | 38.3% | 61.9% | 20.4% | 30.9% | 47.4% | 32.9% | 11.4% | 40.2% | -62.8% (active) | -20.3% (active) | -76.7% (active) | 6.43% (active) | 28.4 |  |
